Shown are actives, neighbours in structure and some others; about 4% of the full set was active somewhere.
FBA Mtb inh – inhibits M. tuberculosis FBA enzyme. AID 588726. inhibition, % at 1 µM. purified M. tuberculosis FBA, fluorescence read-out. 360,000 compounds, 2.3% hits;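 also: 0% = vehicle and 100% = reference inhibitor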
Target sequence (P9WQA3 whole entry, looked up): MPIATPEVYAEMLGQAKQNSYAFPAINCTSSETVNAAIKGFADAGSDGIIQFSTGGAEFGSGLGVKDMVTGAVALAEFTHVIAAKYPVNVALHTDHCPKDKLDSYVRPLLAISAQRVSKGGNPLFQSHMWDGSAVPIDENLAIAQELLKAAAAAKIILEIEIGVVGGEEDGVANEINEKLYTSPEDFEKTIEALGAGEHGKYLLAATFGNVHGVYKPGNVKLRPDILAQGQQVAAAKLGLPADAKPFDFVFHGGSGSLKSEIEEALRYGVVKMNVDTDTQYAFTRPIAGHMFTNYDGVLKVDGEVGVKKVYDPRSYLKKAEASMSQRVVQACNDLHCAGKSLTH
Mtb bLac sens – beta-lactam sensitization of Mtb H37Rv; M. tuberculosis H37Rv growth with meropenem, percent inhibition; inhibition, % at 25 µM; 330,000 compounds, 0.27% hits; call rule not given here;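 also: growth measured after seven days incubation then overnight dye step; 0% = bacteria only wells and 100% = bacteria with antibiotic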
UGM FP inh – blocks M. tuberculosis UGM enzyme; P9WIQ1; purified UGM, fluorescence polarization probe displacement; inhibition, % at 10 µM; 320,000 compounds, 0.06% hits; in the data active = inhibition above about 10%, passing the limit was not always enough
Rv3671c protease – Rv3671c (M. tuberculosis) protease inhibition; inhibition, % at 5.96 µM; 320,000 compounds, 0.048% hits; AID 2606; in the data active = inhibition above about 38%;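 also: extracellular domain of Rv3671c used as enzyme; 0% = enzyme with DMSO and 100% = no enzyme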
RecA splice inh – inhibitors of M. tuberculosis RecA intein splicing. P9WHJ3. cell-free RecA intein splicing, fluorescence. inhibition, % (no concentration beside the values). 290,000 compounds, 0.75% hits. AID 2221; in the data active = inhibition above about 30%;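 also: 0% = vehicle wells and 100% = reference inhibitor control wells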
GDH-TPI counter-1 – GDH-TPI coupled enzyme inhibition counter-screen; GDH-TPI coupled enzyme counterscreen, NADH absorbance; inhibition, % at 4.8 µM; 360,000 compounds, 1.2% hits; AID 588335; in the data active = inhibition above about 30%;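 also: 0% = DMSO wells and 100% = wells lacking the enzyme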
Mtb FBA inh conf – Mtb FBA inhibition, confirmed; purified M. tuberculosis FBA, fluorescence read-out; 5,600 compounds, 78% hits; inhibition, % at 1 µM; shares compounds with FBA Mtb inh;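 also: 0% = vehicle wells and 100% = reference inhibitor wells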
GDH-TPI counter-2 – GDH-TPI inhibition counter-screen for FBA inhibitors; 5,600 compounds, 81% hits; AID 652141; GDH-TPI coupled enzyme counterscreen, fluorescence; inhibition, % at 1 µM; shares compounds with FBA Mtb inh; in the data active = inhibition above about 10%
* marks the source's active call; other numbers are inactive results. Rule as the data show it, unless noted: active = inhibition above about 27%; inactive = the rest.

Results for COc1cccc(/C=C/c2nc(S(=O)(=O)c3ccccc3)c(N(C)C)o2)c1 ?
FBA Mtb inh: 47.0*; Mtb bLac sens: -5.9; UGM FP inh: 7.3; Rv3671c protease: -5.6; RecA splice inh: -24.1; GDH-TPI counter-1: 22.4; Mtb FBA inh conf: 57.6*; GDH-TPI counter-2: 43.6*

How did CC(=O)Nc1cnc(-c2ccccc2C(C)=O)cn1 do in these assays?
FBA Mtb inh: 0.4; GDH-TPI counter-1: 7.1

What do the screens show for `O=c1c2c(nc3cc(-c4cccc(F)c4)[nH]n13)CCC2`?
FBA Mtb inh: 37.2*; Mtb bLac sens: 1.1; UGM FP inh: -1.3; Rv3671c protease: 3.8; RecA splice inh: -0.1; GDH-TPI counter-1: 2.5; Mtb FBA inh conf: -3.5; GDH-TPI counter-2: -2.6

Results for C[C@H](O)[C@@H]1C(=O)N2CCc3c([nH]c4ccccc34)[C@@H]2C[C@@H]1N(C)S(=O)(=O)c1ccccc1 ?
FBA Mtb inh: 71.9*; GDH-TPI counter-1: 10.9; Mtb FBA inh conf: active; GDH-TPI counter-2: active

What do the screens show for `Cn1c(=O)n(C)c2cc3[nH]cnc3cc21`?
FBA Mtb inh: 2.5; Mtb bLac sens: -1.7; UGM FP inh: -1.4; Rv3671c protease: 3.3; RecA splice inh: 1.9; GDH-TPI counter-1: -3.2

Results for COc1ccc(-n2cc(CNC3CCN(C)CC3)c(-c3cccc(F)c3)n2)cc1 ?
FBA Mtb inh: 63.5*; Mtb bLac sens: 8.6; UGM FP inh: -2.0; Rv3671c protease: -12.9; RecA splice inh: 0.3; GDH-TPI counter-1: 13.4; Mtb FBA inh conf: 189.5*; GDH-TPI counter-2: 161.8*

How did COC1OC(CO)C(O)C(O)C1O (stereo unspecified) do in these assays?
FBA Mtb inh: 33.1*; Mtb bLac sens: 1.1; UGM FP inh: 0.3; Rv3671c protease: 5.6; RecA splice inh: -0.7; GDH-TPI counter-1: 2.1; Mtb FBA inh conf: 54.5*; GDH-TPI counter-2: 44.7*

Results for Fc1ccc(-c2ccnc3nc(-n4cccc4)nn23)cc1 ?
FBA Mtb inh: -6.0; Mtb bLac sens: -4.8; UGM FP inh: 1.0; Rv3671c protease: -13.4; RecA splice inh: -2.8; GDH-TPI counter-1: 2.6

Results for CC1C(c2ccccc2)=Nn2c(=O)n(-c3ccccc3)c(=O)n21 (stereo unspecified) ?
FBA Mtb inh: 103.4*; GDH-TPI counter-1: 0.9; Mtb FBA inh conf: active; GDH-TPI counter-2: active

What do the screens show for `Cc1cccc(S(=O)(=O)c2c(N)n(Cc3ccco3)c3nc4ccccc4nc23)c1`?
FBA Mtb inh: 101.2*; Mtb bLac sens: 3.3; UGM FP inh: -0.2; Rv3671c protease: -21.2; RecA splice inh: -14.4; GDH-TPI counter-1: 7.2; Mtb FBA inh conf: 75.6*; GDH-TPI counter-2: 61.2*

What do the screens show for `CCN(CC)CCNC(=O)C(C)c1nn(C)c(=O)c2ccccc12` (stereo unspecified)?
FBA Mtb inh: 2.4; Mtb bLac sens: -10.9; UGM FP inh: 1.7; Rv3671c protease: -4.5; RecA splice inh: 1.0; GDH-TPI counter-1: 3.4

What do the screens show for `O=C(NCc1nnnn1-c1ccc(F)c(F)c1)c1cc2ccccc2o1`?
FBA Mtb inh: 0.4; Mtb bLac sens: -4.6; UGM FP inh: 1.4; Rv3671c protease: -8.0; RecA splice inh: -1.6; GDH-TPI counter-1: -2.1

Results for Cc1c(Cc2ccccc2)c(=O)oc2c(C)c(OCc3nn[nH]n3)ccc12 ?
FBA Mtb inh: 65.9*; Mtb bLac sens: -7.8; UGM FP inh: -1.9; Rv3671c protease: -9.3; GDH-TPI counter-1: 18.2; Mtb FBA inh conf: active; GDH-TPI counter-2: active

Results for COc1ccc(N(CC(=O)NCc2cccs2)S(=O)(=O)c2ccc(C(C)=O)cc2)cc1 ?
FBA Mtb inh: 3.9; GDH-TPI counter-1: 10.0

Results for O=C(O)c1ccc(N=N/C(=N\Nc2ccc(C(=O)O)cc2)c2ccccc2)cc1 ?
FBA Mtb inh: -12.5; Mtb bLac sens: 10.0; UGM FP inh: 4.5; Rv3671c protease: 14.2; RecA splice inh: 1.5; GDH-TPI counter-1: 11.2

How did Cc1c(OCC(=O)N[C@H](C(=O)O)c2ccccc2)ccc2c3c(c(=O)oc12)CCCC3 do in these assays?
FBA Mtb inh: 30.7*; Mtb bLac sens: -1.5; UGM FP inh: 3.3; Rv3671c protease: -3.8; RecA splice inh: -1.0; GDH-TPI counter-1: 10.8; Mtb FBA inh conf: 6.5; GDH-TPI counter-2: -3.9

How did CCOC(=O)c1ccc(/C=N/O)[n+](Cc2ccccc2)c1 do in these assays?
FBA Mtb inh: -1.2; Mtb bLac sens: -3.7; UGM FP inh: 0.1; Rv3671c protease: -1.3; RecA splice inh: 2.5; GDH-TPI counter-1: 24.9

What do the screens show for `CC(C)(CNC(=O)c1cccc(S(=O)(=O)Nc2ccc(SC(F)F)cc2)c1)N1CCOCC1`?
FBA Mtb inh: 0.0; GDH-TPI counter-1: -5.6

How did Cc1cccc(C(=O)Nc2nnc(S(=O)(=O)N3CCC(C)CC3)s2)c1 do in these assays?
FBA Mtb inh: 10.4; Mtb bLac sens: 1.7; UGM FP inh: 1.9; Rv3671c protease: -0.8; RecA splice inh: -2.8; GDH-TPI counter-1: 19.1

Results for Nn1c(Cc2ccccc2)n[nH]c1=S ?
FBA Mtb inh: 2.3; Mtb bLac sens: 4.5; UGM FP inh: 0.8; Rv3671c protease: 0.9; RecA splice inh: -0.3; GDH-TPI counter-1: -1.3

How did COc1cccc2[nH]c(C(=O)NCc3ccccc3)cc12 do in these assays?
FBA Mtb inh: 68.3*; Mtb bLac sens: 0.0; UGM FP inh: 1.1; Rv3671c protease: 3.0; RecA splice inh: -1.7; GDH-TPI counter-1: 1.3; Mtb FBA inh conf: 74.5*; GDH-TPI counter-2: 72.6*

What do the screens show for `Oc1[nH]c2ccccc2c1N=NC(=S)NCC1CCCO1` (stereo unspecified)?
FBA Mtb inh: -7.9; Mtb bLac sens: 46.3; UGM FP inh: -1.0; Rv3671c protease: 0.2; RecA splice inh: 10.2; GDH-TPI counter-1: 21.1

What do the screens show for `O=C(NCC1CCCO1)c1ccccc1-c1nc(-c2ccccc2)no1` (stereo unspecified)?
FBA Mtb inh: 1.6; Mtb bLac sens: -0.7; UGM FP inh: 1.5; Rv3671c protease: -3.0; RecA splice inh: -0.5; GDH-TPI counter-1: 7.5

Results for COc1ccc(OCC2CCNCC2)cc1 ?
FBA Mtb inh: 0.0; Mtb bLac sens: -4.4; UGM FP inh: 0.4; Rv3671c protease: 3.2; RecA splice inh: 2.1; GDH-TPI counter-1: 1.5

Results for Cc1ccc(S(=O)(=O)c2cc3ccccc3nc2N)cc1 ?
FBA Mtb inh: 36.4*; Mtb bLac sens: -8.8; UGM FP inh: 0.8; Rv3671c protease: -1.1; RecA splice inh: -2.6; GDH-TPI counter-1: 0.6; Mtb FBA inh conf: active; GDH-TPI counter-2: 193.3*

Results for CCCN(CCC)CCNC(=O)c1cc2c(=O)n(C)c3ccccc3c2n1C ?
FBA Mtb inh: 30.5*; Mtb bLac sens: -2.6; UGM FP inh: 1.1; Rv3671c protease: 1.6; RecA splice inh: 0.4; GDH-TPI counter-1: 5.9; Mtb FBA inh conf: 9.6; GDH-TPI counter-2: 6.8
